The list is not random: actives were taken first. Their share in the collection is about 1.6%.
KCNQ2 block: inhibitors of rat KCNQ2 potassium channel; O88943; CHO-K1 KCNQ2, FluxOR thallium flux, 20 min; active compounds read low; B-score at 10 µM; 1.1% of 310,000 active; AID 2156;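 active = fluorescence ratio B-score at most minus 3 library SDs, with starting brightness B-score within 2 library SDs, cut at about -5.5 in these data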
Target sequence (O88943 whole entry, looked up): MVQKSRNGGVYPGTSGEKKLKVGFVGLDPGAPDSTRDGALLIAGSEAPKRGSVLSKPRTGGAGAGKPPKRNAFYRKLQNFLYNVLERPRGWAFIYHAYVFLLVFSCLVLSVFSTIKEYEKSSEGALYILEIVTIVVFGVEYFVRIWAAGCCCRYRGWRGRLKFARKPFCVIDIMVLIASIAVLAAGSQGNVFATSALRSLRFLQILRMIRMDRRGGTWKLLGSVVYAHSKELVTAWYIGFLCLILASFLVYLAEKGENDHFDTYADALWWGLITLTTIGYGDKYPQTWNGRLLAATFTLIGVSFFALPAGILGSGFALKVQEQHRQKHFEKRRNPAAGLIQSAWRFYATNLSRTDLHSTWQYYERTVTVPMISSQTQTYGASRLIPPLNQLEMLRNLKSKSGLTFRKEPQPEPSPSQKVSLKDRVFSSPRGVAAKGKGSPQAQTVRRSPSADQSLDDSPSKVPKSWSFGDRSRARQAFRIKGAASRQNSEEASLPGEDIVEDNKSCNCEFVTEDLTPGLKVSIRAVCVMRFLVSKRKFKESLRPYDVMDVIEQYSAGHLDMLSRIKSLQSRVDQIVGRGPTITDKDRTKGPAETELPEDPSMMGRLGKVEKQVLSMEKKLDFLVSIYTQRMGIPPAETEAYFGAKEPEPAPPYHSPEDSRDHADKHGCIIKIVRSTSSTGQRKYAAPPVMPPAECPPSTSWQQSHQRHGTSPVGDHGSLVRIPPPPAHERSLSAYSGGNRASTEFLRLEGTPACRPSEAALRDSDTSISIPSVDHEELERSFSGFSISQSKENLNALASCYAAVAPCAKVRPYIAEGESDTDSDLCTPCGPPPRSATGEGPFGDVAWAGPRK
KCNQ2 pot: KCNQ2 (rat) channel potentiation; O88943; AID 2239; CHO-K1 KCNQ2, FluxOR thallium flux fluorescence; active compounds read high; B-score at 10 µM; 0.54% of 310,000 active;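 active = fluorescence ratio B-score at least 3 SD of library B-scores, with initial fluorescence B-score within 3 of them, cut at about 5.3 in these data; same plate scores as AID 2156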;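 note: B-score of peak minus minimum over baseline fluorescence ratio after K+ and Tl+ stimulus; positive B-score means potentiation of KCNQ2 with more thallium influx and brighter signal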
Kir21 confirm: confirmation of mouse Kir2.1 potassium channel inhibitors; shares compounds with KCNQ2 pot; Kir2.1-expressing cells, FluxOR thallium flux fluorescence; active compounds read low; Tl flux remaining, % of negative control (active compounds read low), % at 10 µM; 41% of 2,300 active;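 active = Primary-screen hit whose thallium flux fell at least 3 control SD below untreated wells in both duplicates, with normal baseline fluorescence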;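 note: 0% = blank wells without stimulus and 100% = stimulated no-compound controls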
HEK293 Tl flux: counter-screen for Kir2.1 inhibitors: effect in parental HEK293 cells; shares compounds with KCNQ2 pot; FluxOR thallium flux fluorescence; 0% = unstimulated blank wells; FluxOR signal as % of negative control (100 = no effect), % at 10 µM; 19% of 2,300 active;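 active = dye signal at least 3 control SD above or below untreated wells in both duplicates, raw fluorescence within 3, either direction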;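 note: percent is based on the flux ratio of peak minus minimum fluorescence over baseline F0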
CHO-K1 ctr: alters thallium flux in parental CHO-K1 cells, KCNQ2 counter-screen; shares compounds with KCNQ2 pot; FluxOR thallium flux fluorescence; zero = vehicle mean+3SD, 100% = vehicle-minus-blank window; activity increase over 3SD of controls, % at 10 µM; 43% of 1,200 active; AID 2282;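 active = signal rise of at least 3 SD above the untreated control mean, in both duplicate wells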;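 note: counter screen of KCNQ2 potentiator hits so any rise reflects channel-independent effects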
KCNQ1 pot spec: human KCNQ1 counter-target activity of KCNQ2 potentiators; shares compounds with KCNQ2 pot; CHO KCNQ1 stable, FluxOR thallium flux fluorescence; beyond 3SD, as % of vehicle-control signal; activation over 3SD threshold, % at 10 µM; 28% of 1,200 active;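 active = fluorescence ratio rise of at least 3 SD of vehicle wells above their mean, in both replicate wells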;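 note: 0% = vehicle mean plus 3 SD and 100% = vehicle minus unstimulated blank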
KCNQ2 pot conf: rat KCNQ2 channel potentiator confirmation | shares compounds with KCNQ2 pot | CHO-KCNQ2 cells, FluxOR thallium flux fluorescence | potentiation, less the hit threshold, % at 10 µM | 68% of 1,200 active | AID 2287;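 active = fluorescence ratio rising 3 SD or more over the vehicle control mean in both replicates, plus primary screen hit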;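 note: peak minus minimum thallium fluorescence divided by baseline after K/Tl stimulus; 0% = vehicle mean plus 3 SD and 100% = vehicle minus unstimulated blank difference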
Kir2-1 sel: mouse Kir2.1 off-target activity of KCNQ2 potentiators; 2% of 1,200 active; HEK293 Kir2.1, FluxOR thallium flux fluorescence; activity over 3SD threshold, % at 10 µM; shares compounds with KCNQ2 pot;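 active = fluorescence ratio rise of at least 3 SD above the vehicle-control mean, seen in both replicates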;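 note: 0% = vehicle mean plus 3 SD and 100% = vehicle minus no-stimulus blank window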
KCNQ2 W236L MoA: potentiates the retigabine-insensitive rat KCNQ2 W236L mutant channel; shares compounds with KCNQ2 pot; CHO KCNQ2-W236L, automated patch clamp current; current increase over 3SD of negative controls (%), active compounds read high, % at 25 µM; 10% of 940 active;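 active = current increase at least 3 SD of the untreated controls above them in both duplicate recordings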
Active calls of the source: *; i = inactive; nt = not tested or not shown.

SMILES	KCNQ2 block	KCNQ2 pot	Kir21 confirm	HEK293 Tl flux	others
Cc1cccc(CSc2nnc([C@@H]3CCCN3C(=O)OC(C)(C)C)o2)c1	i	nt	56.5%*	i
CSc1ccc2c(c1)N(CCC1CCCCN1C)c1ccccc1S2 (configuration not stated)	-5.82*	-5.82	23.0%*	i
Cc1cc(C(=O)CSc2nc3ccccc3[nH]2)c(C)n1C	i	nt	nt	nt
CCCCCCC(O)(c1ccc(OC)cc1)C(CN1CCOCC1)c1ccccc1 (configuration not stated)	i	6.37*	i	i	CHO-K1 ctr=-24.3;KCNQ1 pot spec=-9.0;KCNQ2 pot conf=6.2*;Kir2-1 sel=-44.7;KCNQ2 W236L MoA=i
CCN(CC)S(=O)(=O)c1ccc2c(c1)nc(SCC(=O)N(C)C1CCS(=O)(=O)C1)n2CC (configuration not stated)	i	nt	nt	nt
CCOC(=O)Cc1cnc(NC(=O)NC(C(=O)OCC)(c2ccccc2)C(F)(F)F)s1 (configuration not stated)	i	0.3	nt	nt
Cc1ccc2oc(=O)c3cnn(CC(=O)Nc4cc(-c5cccc(F)c5)no4)c3c2c1	i	0.9	nt	nt
CC(C)NCC(O)COc1cccc2ccccc12 (configuration not stated)	i	nt	nt	nt
CC(/C=N/n1cnnc1)=C\c1ccco1	i	0.23	nt	nt
Cc1ccc(NC(=O)C2CCCN(S(=O)(=O)c3cccnc3)C2)c(C)c1 (configuration not stated)	i	0.44	nt	nt
CC(C)(C)n1nc2c(c1NC(=O)Cc1ccc(F)cc1)CSC2	i	14.3*	i	i	CHO-K1 ctr=1.6*;KCNQ1 pot spec=-15.7;KCNQ2 pot conf=83.9*;Kir2-1 sel=-45.5;KCNQ2 W236L MoA=i
Cc1csc(NC(=O)c2cc3c(s2)CCCCC3)n1	i	1.28	nt	nt
O=C(NNC(=S)NCc1ccccc1)c1ccc(Br)o1	i	nt	nt	nt
O=S(=O)(c1ccc(F)cc1)N1CCC2(CC1)OCCO2	i	1.08	nt	nt
S=c1nc(C2CC2)[nH]c2ccccc12	i	15.6*	i	341.0%*	CHO-K1 ctr=16.6*;KCNQ1 pot spec=-10.9;KCNQ2 pot conf=46.2*;Kir2-1 sel=-17.9;KCNQ2 W236L MoA=i
COc1ccc(C)cc1NC(=O)C(OC(=O)Cn1cnc2c1c(=O)n(C)c(=O)n2C)c1ccccc1 (configuration not stated)	i	0.65	nt	nt
COc1ccccc1Nc1nc(NCC2CCCO2)c2ccccc2n1 (configuration not stated)	i	nt	28.5%*	i
CN(CC(O)COc1ccc(OCC(O)CN(C)C2CCCCC2)cc1)C1CCCCC1 (configuration not stated)	i	0.08	nt	nt
CC(=O)Nc1sc2c(c1C(c1ccccn1)N1CCCC1)CCCC2 (configuration not stated)	i	1	nt	nt
CSc1cccc(NC(=O)CN(c2cc(C)ccc2C)S(C)(=O)=O)c1	i	nt	nt	nt
Cc1ccc(C)c(NC(=O)C2CCCN(S(=O)(=O)c3c(C)nn(C)c3C)C2)c1 (configuration not stated)	i	nt	nt	nt
CCc1ccc(OCCCC(=O)NCc2ccco2)cc1	i	0.58	nt	nt
COCc1ccc(C(=O)N2CCCCC2C(=O)Nc2ccc(-n3nc(C)cc3C)cc2)o1 (configuration not stated)	i	1.65	nt	nt
CN(C)c1ccc(/C=C2\CCCc3c2nc2ccccc2c3C(=O)O)cc1	i	1.71	nt	nt
Cc1ccc(NC(=O)CSC(N)=O)cc1Cl	i	5.29	i	i	CHO-K1 ctr=-23.5;KCNQ1 pot spec=-21.8;KCNQ2 pot conf=3.0*;Kir2-1 sel=-41.8;KCNQ2 W236L MoA=i
SMILES	KCNQ2 block	KCNQ2 pot	Kir21 confirm	HEK293 Tl flux	others
CC1=C(C(=O)O)N2C(=O)C(NC(=O)c3nn(C)cc3Cl)C2SC1 (configuration not stated)	i	nt	nt	nt
CCCN(CCC)S(=O)(=O)c1ccc(C(=O)N2CCCc3ccccc32)cc1	i	nt	nt	nt
CC(C)c1nnc(NC(=O)CC23CC4CC(CC(C4)C2)C3)s1	i	nt	nt	nt
CCC(C(=O)OC(C)C(=O)Nc1ccc(Cl)cn1)c1ccccc1 (configuration not stated)	i	nt	57.5%*	68.5%*
COC(=O)c1ccccc1NC(=O)C1CCN(C(=O)c2ccc(OC)cc2)CC1	i	nt	nt	nt
Cc1ccc(CN(Cc2cccnc2)C(=O)CN2C(=O)COc3ccccc32)o1	i	nt	nt	nt
Oc1ccc2ccccc2c1C=Nc1ccccc1Br	i	nt	nt	nt
Cn1c(=O)c2c(SCC(=O)N3CCCCC3)nc(-c3ccccc3F)nc2n(C)c1=O	i	2.81	nt	nt
COc1ccccc1NC(=O)C(C)OC(=O)CCC1CCCCC1 (configuration not stated)	i	nt	nt	nt
Cn1c(-c2ccc3c(c2)OCO3)cnc1NCc1ccc(Cl)cc1	i	nt	21.0%*	i
O=C(c1ccc(Cl)c([N+](=O)[O-])c1)N1CCCc2ccccc21	i	nt	nt	nt
CCC(=O)N(Cc1cc2ccc(C)cc2[nH]c1=O)c1ccccc1OC	i	0.9	nt	nt
c1ccc(OCCCCN2CCCCC2)cc1	i	nt	nt	nt
O=C(NC(=S)N1CCc2ccccc21)c1ccccc1Cl	i	8.86*	i	i	CHO-K1 ctr=13.6*;KCNQ1 pot spec=-11.7;KCNQ2 pot conf=62.2*;Kir2-1 sel=-13.8;KCNQ2 W236L MoA=i
Cc1sc2nc(CSCC(=O)N(CCC#N)c3ccccc3)[nH]c(=O)c2c1C	i	nt	nt	nt
COc1ccc(-c2noc3c2-c2nc(-c4ccccc4F)sc2CC3)cc1	i	nt	nt	nt
O=C(CCC1CCCC1)Nc1cccc(Cc2ccncc2)c1	i	6.32*	i	i	CHO-K1 ctr=93.5*;KCNQ1 pot spec=-5.9;KCNQ2 pot conf=-9.5;Kir2-1 sel=-29.9
CSc1nc2c(c(=O)[nH]1)C(c1cccc(Cl)c1)CC(=O)N2 (configuration not stated)	i	0.81	nt	nt
CC(C)(C)c1ccc(OCCC(=O)Nc2ccc(N3CCOCC3)cc2N2CCOCC2)cc1	i	7.97*	nt	nt	CHO-K1 ctr=-5.7;KCNQ1 pot spec=-37.1;KCNQ2 pot conf=-16.0;Kir2-1 sel=-43.7
COc1ccc(C(=O)NN/C(C)=C/C(=O)c2ccccc2)cc1	i	0.97	nt	nt
O=C(Nc1sc2c(c1C(=O)O)CCCCC2)c1ccccc1	i	1.28	nt	nt
O=C(NNC(=O)c1ccccc1OCc1ccc(F)cc1)c1ccncc1	i	6.11*	i	i	CHO-K1 ctr=23.3*;KCNQ1 pot spec=-8.6;KCNQ2 pot conf=-22.8;Kir2-1 sel=-32.8
CCOC(=O)C(C(=O)OCC)C(C(=O)OCC)N1CCOCC1 (configuration not stated)	i	14.6*	nt	nt	CHO-K1 ctr=-7.1;KCNQ1 pot spec=23.9*;KCNQ2 pot conf=35.0*;Kir2-1 sel=-56.0;KCNQ2 W236L MoA=i
Cc1cc2oc(=O)cc(CNc3ccccc3F)c2cc1O	i	0.44	nt	nt
Cc1ccccc1OCCSc1nnc(C)n1-c1ccccc1	i	nt	46.0%*	i

Screening data as filed in PubChem.
